Measured values from PubChem BioAssay (EPA / NIEHS).
Activity calls are given as the source filed them. How the source made its calls: active means hit-call score of the fitted dose curve at least 0.9, where 1 is the maximum; inactive means score below 0.9.

Legend:
[1] = ATG_CRE_CIS: Attagene CIS-FACTORIAL HepG2 Assay for human cAMP Responsive Element (CRE) binding protein 3 (AID 2282926); conditions: HepG2 CRE cis-reporter, Attagene multiplexed mRNA; actives raise or lower the signal
Method in brief: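 We dosed HepG2 cells bearing multiple cis-promoter reporter units for 24 h and measured reporter mRNA by RT-PCR with capillary electrophoresis detection. Bidirectional concentration-response fitting used DMSO as negative control.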

[2] = target: CCAAT/enhancer-binding protein beta (Homo sapiens) (UniProt P17676); assay: ATG_C_EBP_CIS: Attagene CIS-FACTORIAL HepG2 Assay for human CCAAT/Enhancer Binding Protein (C/EBP) beta (AID 2282927); conditions: HepG2 Attagene cis-factorial transcription factor reporter; actives raise or lower the signal
Chain of CCAAT/enhancer-binding protein beta (Homo sapiens) (P17676 whole entry, looked up): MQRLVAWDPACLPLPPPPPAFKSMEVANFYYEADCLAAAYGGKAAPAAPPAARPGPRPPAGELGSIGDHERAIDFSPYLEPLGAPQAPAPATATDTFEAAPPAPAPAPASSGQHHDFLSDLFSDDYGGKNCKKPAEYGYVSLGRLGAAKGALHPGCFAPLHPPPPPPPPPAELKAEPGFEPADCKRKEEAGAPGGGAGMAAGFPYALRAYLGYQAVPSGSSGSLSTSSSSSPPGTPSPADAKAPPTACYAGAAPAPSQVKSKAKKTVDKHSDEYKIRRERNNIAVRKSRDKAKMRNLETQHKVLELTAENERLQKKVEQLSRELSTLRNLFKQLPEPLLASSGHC
Method in brief: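 HepG2, transient MRTU transfection, 24 h treatment. RT-PCR plus CE fluorescence; DMSO negative control, bidirectional fit.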

[3] = ATG_CMV_CIS: Attagene CIS-FACTORIAL HepG2 Assay for human CMV (Internal Marker) (AID 2282928); conditions: HepG2 CMV promoter reporter, transcription factor profiling; actives raise or lower the signal;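 further: endpoint acts as a background internal control marker rather than a target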
Method in brief: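 After transient transfection of HepG2 with reporter transcription units driven by cis-regulatory promoters, cells receive test chemical for 24 h. Labeled reporter amplicons, digested with HpaI, are sized and quantified by capillary electrophoresis against DMSO.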

[4] = ATG_DR4_LXR_CIS: Attagene CIS-FACTORIAL HepG2 Assay for human Liver X Receptor (LXR), DR4 submotif (AID 2282929); conditions: HepG2 Attagene DR4 cis-reporter, mRNA transcription; actives raise or lower the signal
Method in brief: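 HepG2 cells were transiently transfected with multiple cis-regulated reporter units and dosed for 24 hours. The DR4 reporter mRNA was quantified by RT-PCR, 6-FAM labelling and capillary electrophoresis. Bidirectional fits used DMSO as baseline.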

[5] = target: Aryl hydrocarbon receptor (Homo sapiens) (UniProt P35869); assay: ATG_Ahr_CIS: Attagene CIS-FACTORIAL HepG2 Assay for human Aryl Hydrocarbon Receptor (Ahr) (AID 2282930); conditions: HepG2 AhR cis-factorial reporter transcription; actives raise or lower the signal
Chain of Aryl hydrocarbon receptor (Homo sapiens) (P35869 whole entry, looked up): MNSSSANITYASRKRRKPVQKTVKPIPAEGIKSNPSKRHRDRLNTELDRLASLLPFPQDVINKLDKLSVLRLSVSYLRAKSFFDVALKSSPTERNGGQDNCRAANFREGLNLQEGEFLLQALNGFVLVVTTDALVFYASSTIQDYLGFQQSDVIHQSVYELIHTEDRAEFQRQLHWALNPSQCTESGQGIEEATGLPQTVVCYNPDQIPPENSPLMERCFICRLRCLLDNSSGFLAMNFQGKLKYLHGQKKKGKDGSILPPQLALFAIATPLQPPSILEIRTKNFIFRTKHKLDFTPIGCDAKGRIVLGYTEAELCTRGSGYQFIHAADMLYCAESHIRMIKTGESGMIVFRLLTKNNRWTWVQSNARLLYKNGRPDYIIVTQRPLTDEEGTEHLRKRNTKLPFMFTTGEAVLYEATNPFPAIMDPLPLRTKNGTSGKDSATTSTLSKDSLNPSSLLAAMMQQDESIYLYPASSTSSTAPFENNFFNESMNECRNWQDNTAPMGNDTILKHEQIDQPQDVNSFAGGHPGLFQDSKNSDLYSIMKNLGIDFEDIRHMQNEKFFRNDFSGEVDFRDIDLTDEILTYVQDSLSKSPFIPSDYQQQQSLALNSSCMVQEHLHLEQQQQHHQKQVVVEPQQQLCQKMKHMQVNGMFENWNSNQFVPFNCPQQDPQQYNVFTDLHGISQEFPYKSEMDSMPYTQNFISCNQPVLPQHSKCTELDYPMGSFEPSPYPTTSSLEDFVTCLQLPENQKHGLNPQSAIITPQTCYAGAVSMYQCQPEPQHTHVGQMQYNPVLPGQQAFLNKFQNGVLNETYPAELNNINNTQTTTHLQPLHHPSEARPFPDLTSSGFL
Method in brief: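 Endogenous factor activity is tracked through cis-promoter reporter units transfected into HepG2 cells. Transcript levels at 24 h are read by fluorescent RT-PCR and capillary electrophoresis, with activity in either direction scored relative to DMSO.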

[6] = ATG_AP_1_CIS: Attagene CIS-FACTORIAL HepG2 Assay for human Activator Protein 1 (AP-1) (AID 2282931); conditions: HepG2 Attagene cis-factorial AP-1 reporter mRNA; actives raise or lower the signal
Method in brief: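 HepG2 cells transiently transfected with cis-element-driven reporter transcription units, dosed for 24 hours. Reporter mRNA measured by RT-PCR, 6-FAM labelling, HpaI digestion and capillary electrophoresis. Bidirectional fitting against DMSO baseline.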

[7] = ATG_BRE_CIS: Attagene CIS-FACTORIAL HepG2 Assay for human Bone Morphogenetic Protein (BMP) Response Element (BRE) (AID 2282933); conditions: HepG2 BMP response element reporter, Attagene transcription factor profiling; actives raise or lower the signal
Method in brief: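 Read-out: reporter mRNA induction quantified by RT-PCR and capillary electrophoresis after 24 h chemical exposure of transfected HepG2 cells. Endogenous factor activity on the BMP response element; gain or loss fitted against DMSO baseline.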

[8] = target: Transcription factor E2F1 (Homo sapiens) (UniProt Q01094); assay: ATG_E2F_CIS: Attagene CIS-FACTORIAL HepG2 Assay for human E2F Transcription Factor 1 (AID 2282935); conditions: HepG2 Attagene cis-reporter, E2F reporter RNA transcripts; actives raise or lower the signal
Chain of Transcription factor E2F1 (Homo sapiens) (Q01094 whole entry, looked up): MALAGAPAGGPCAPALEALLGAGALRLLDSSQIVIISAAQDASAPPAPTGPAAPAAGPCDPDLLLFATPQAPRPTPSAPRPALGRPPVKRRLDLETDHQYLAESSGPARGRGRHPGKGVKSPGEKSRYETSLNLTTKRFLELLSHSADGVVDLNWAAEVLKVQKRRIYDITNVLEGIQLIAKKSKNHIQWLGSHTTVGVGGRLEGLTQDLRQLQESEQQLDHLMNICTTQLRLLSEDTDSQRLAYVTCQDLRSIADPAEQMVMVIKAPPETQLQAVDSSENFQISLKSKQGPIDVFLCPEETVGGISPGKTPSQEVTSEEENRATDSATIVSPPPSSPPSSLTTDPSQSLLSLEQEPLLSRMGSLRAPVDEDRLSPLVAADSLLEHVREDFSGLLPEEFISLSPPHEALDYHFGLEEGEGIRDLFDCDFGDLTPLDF
Method in brief: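 Endogenous E2F1 activity read through cis-promoter reporter units transfected into HepG2. After 24 h compound treatment, reporter mRNA measured by RT-PCR, HpaI digestion and capillary electrophoresis. Bidirectional fit versus DMSO.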

[9] = ATG_E_Box_CIS: Attagene CIS-FACTORIAL HepG2 Assay for human Enhancer Box (E-box) (AID 2282936); conditions: HepG2 E-box cis-reporter transcription, actives raise or lower the signal
Method in brief: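 HepG2 cells transiently transfected with multiplexed cis-element reporter units, dosed 24 h; reporter mRNA quantified by RT-PCR, 6-FAM labelling, HpaI digestion and capillary electrophoresis. E-box (USF1) signal fitted bidirectionally vs DMSO.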

[10] = ATG_M_61_CIS: Attagene CIS-FACTORIAL HepG2 Assay for M61 Transcription Factor (Internal Marker) (AID 2282937); conditions: HepG2 Attagene CIS-FACTORIAL M61 internal marker reporter; actives raise or lower the signal
Method in brief: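 HepG2 cells transiently transfected with multiplexed cis-promoter reporter units reporting endogenous transcription factor activity, measured 24 h after dosing. Reporter mRNA quantified by RT-PCR and capillary electrophoresis; bidirectional fit against DMSO baseline.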

[11] = ATG_EGR_CIS: Attagene CIS-FACTORIAL HepG2 Assay for human Early Growth Response 1 (EGR1) (AID 2282938); conditions: HepG2 Attagene CIS-FACTORIAL EGR reporter mRNA; actives raise or lower the signal
Method in brief: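 HepG2 cells transiently transfected with cis-element-driven multiplexed reporter units, dosed for 24 h. EGR1-element reporter mRNA quantified by RT-PCR, 6-FAM labelling, HpaI digestion and capillary electrophoresis; bidirectional fit versus DMSO.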

[12] = ATG_M_19_CIS: Attagene CIS-FACTORIAL HepG2 Assay for M19 Transcription Factor (Internal Marker) (AID 2282939); conditions: HepG2 Attagene CIS-FACTORIAL M19 internal marker reporter; actives raise or lower the signal
Method in brief: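 Readout: fluorescent reporter-transcript fragments by capillary electrophoresis after RT-PCR. Human HepG2 liver cells carried transfected MRTU constructs reporting endogenous transcription-factor activity; exposure 24 h. Gain or loss of signal fitted relative to DMSO.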

[13] = ATG_ERE_CIS: Attagene CIS-FACTORIAL HepG2 Assay for Estrogen Response Element (ERE) (AID 2282940); conditions: HepG2 ERE cis-reporter, Attagene RNA transcript; actives raise or lower the signal
Method in brief: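 Readout: reporter mRNA induction by RT-PCR, FAM-labelled primer extension, HpaI digestion and capillary electrophoresis, 24 h after dosing transfected HepG2 cells. Endogenous transcription factors act on cis-element-regulated reporters. Gain or loss fitted against DMSO.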

[14] = ATG_Ets_CIS: Attagene CIS-FACTORIAL HepG2 Assay for human Erythroblast Transformation Specific (ETS) (AID 2282941); conditions: HepG2 ETS cis-reporter transcription, actives raise or lower the signal
Method in brief: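 Human HepG2 hepatoma cells were transiently transfected with promoter-driven reporter constructs and treated for 24 hours. Reporter transcripts were quantified by RT-PCR with fluorescent primer extension; bidirectional curve fitting used DMSO as reference.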

[15] = target: Hepatocyte nuclear factor 3-beta (Homo sapiens) (UniProt Q9Y261); assay: ATG_FoxA2_CIS: Attagene CIS-FACTORIAL HepG2 Assay for human Forkhead box A2 (FOXA2) (AID 2282942); conditions: HepG2 cis-reporter transcription factor activity, 24 h; actives raise or lower the signal
Chain of Hepatocyte nuclear factor 3-beta (Homo sapiens) (Q9Y261 whole entry, looked up): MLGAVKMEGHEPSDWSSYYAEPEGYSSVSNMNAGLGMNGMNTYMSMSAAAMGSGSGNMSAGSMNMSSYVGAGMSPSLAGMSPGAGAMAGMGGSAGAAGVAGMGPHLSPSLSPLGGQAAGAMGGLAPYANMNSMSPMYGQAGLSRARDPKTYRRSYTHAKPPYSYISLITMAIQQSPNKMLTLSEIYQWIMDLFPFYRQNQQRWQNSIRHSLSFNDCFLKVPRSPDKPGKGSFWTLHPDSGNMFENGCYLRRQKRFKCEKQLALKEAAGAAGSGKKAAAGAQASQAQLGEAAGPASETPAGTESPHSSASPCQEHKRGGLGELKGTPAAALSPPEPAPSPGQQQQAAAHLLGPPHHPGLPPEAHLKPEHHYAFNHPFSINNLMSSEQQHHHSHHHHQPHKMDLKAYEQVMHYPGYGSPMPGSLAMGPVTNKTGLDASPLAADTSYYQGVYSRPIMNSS
Method in brief: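 HepG2 transiently transfected with a multiplexed cis-promoter reporter library read endogenous FOXA2 activity. After 24 h compound exposure, reporter mRNA was quantified by RT-PCR, HpaI digestion and capillary electrophoresis. Bidirectional fit against DMSO.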

[16] = ATG_FoxO_CIS: Attagene CIS-FACTORIAL HepG2 Assay for human Forkhead box O (FoxO) (AID 2282943); conditions: HepG2 Attagene cis-reporter, FoxO element, mRNA; actives raise or lower the signal
Method in brief: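 Transfected HepG2 reporter cells exposed to test chemical for 24 h; reporter RNA measured by reverse transcription, PCR and fluorescent capillary electrophoresis; curves fitted for increases and decreases against DMSO.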

[17] = ATG_GATA_CIS: Attagene CIS-FACTORIAL HepG2 Assay for human GATA Binding Protein (AID 2282944); conditions: HepG2 GATA cis-element reporter, Attagene multiplex mRNA; actives raise or lower the signal
Method in brief: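 Read-out: fluorescent reporter mRNA fragments resolved by capillary electrophoresis after RT-PCR. Human liver HepG2 cells carried transiently transfected cis-regulated reporter constructs; chemicals incubated 24 h; gain or loss of signal fitted relative to DMSO.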

[18] = ATG_GLI_CIS: Attagene CIS-FACTORIAL HepG2 Assay for human Zinc Finger Protein GLI1 (AID 2282945); conditions: HepG2, Attagene cis-factorial reporter mRNA, GLI element; actives raise or lower the signal
Method in brief: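 Transiently transfected HepG2 cells report endogenous transcription factor activity via cis-element-driven reporter units. After 24 h compound exposure, reporter mRNA was measured by RT-PCR with capillary electrophoresis; bidirectional fitting against DMSO baseline.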

[19] = target: Retinoic acid receptor alpha (Homo sapiens) (UniProt P10276); assay: ATG_DR5_RAR_CIS: Attagene CIS-FACTORIAL HepG2 Assay for human Retinoic Acid Receptor Alpha (RARE), DR5 submotif (AID 2282934); conditions: HepG2 Attagene cis-factorial RARE DR5 reporter, mRNA; actives raise or lower the signal
Chain of Retinoic acid receptor alpha (Homo sapiens) (P10276 whole entry, looked up): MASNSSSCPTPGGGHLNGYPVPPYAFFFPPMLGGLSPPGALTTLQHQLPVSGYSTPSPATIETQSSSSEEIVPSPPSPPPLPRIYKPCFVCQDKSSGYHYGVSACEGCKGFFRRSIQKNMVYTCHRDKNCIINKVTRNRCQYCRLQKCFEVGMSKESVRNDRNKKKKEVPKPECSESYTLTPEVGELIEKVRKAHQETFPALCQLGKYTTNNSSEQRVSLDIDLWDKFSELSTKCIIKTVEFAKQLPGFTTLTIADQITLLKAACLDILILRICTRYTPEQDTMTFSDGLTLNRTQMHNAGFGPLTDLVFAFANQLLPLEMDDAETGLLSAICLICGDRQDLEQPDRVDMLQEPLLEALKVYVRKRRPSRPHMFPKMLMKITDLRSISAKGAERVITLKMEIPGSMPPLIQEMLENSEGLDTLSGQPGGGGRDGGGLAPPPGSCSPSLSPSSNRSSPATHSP
Method in brief: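 After 24 h of chemical exposure, transiently transfected HepG2 cells were lysed for total RNA; the DR5-regulated reporter transcript was quantified via RT-PCR and capillary electrophoresis, with activity fitted bidirectionally against DMSO.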

Measured: AC50

CC1=CC[C@H](C(C)C)C=C1
not listed: [19]
inactive: all other assays above

O=C1CCCCCCCCCCC(=O)OCCO1
inactive: all assays above

C=C[C@](C)(O)CC[C@@H]1[C@@]2(C)CCCC(C)(C)[C@@H]2CC[C@@]1(C)O
inactive: all assays above

CCc1ccc2c(c1)C(=O)c1ccccc1C2=O
active: [5] 5.39 µM
not listed: [10]
inactive: all other assays above

CCO[Si](C)(OCC)OCC
inactive: all assays above

CCCCCCCCC(=O)OCC
not listed: [17]
inactive: all other assays above

C=CC(C)(CCC=C(C)C)OC(=O)C(C)C (stereo not given)
active: [3] 141 µM | [6] 146 µM | [13] 32.1 µM
inactive: all other assays above
